Results filed as inconclusive are left out. Unless noted, calls follow the shape of the dose curve; as a rule, active = well fitted curve in either direction with a large enough effect (not every such curve was filed as active); inconclusive = small, poorly fitted or top-dose-only effect, or another doubt; inactive = flat fitted curve, though single readings scatter.
Assays:
[1] = AP1 Signaling Pathway (AID 357); conditions: ME-180 AP-1-bla reporter, EGF-induced, beta-lactamase ratio, 5 h; at 17.2 µM (top of the series) unless noted; also: % is scaled to controls: 0 for no effect and ±100 for the full control effect
How it was run: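 ME-180 cells with beta-lactamase reporter under AP-1 response element, stimulated with EC50 EGF; compounds tested in titration series, 5 h at 37 °C. CCF4 substrate added 2.5 h at room temperature; 460/530 nm emission ratio gave %activity and AC50.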

[2] = NFAT Signaling Pathway (AID 444); conditions: Jurkat NFAT-bla M1, carbachol, beta-lactamase ratio, 5 h; at 17.2 µM (top of the series) unless noted;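 also: carbachol stimulus at about its EC50 of 1 µM final; % is scaled to controls: 0 for no effect and ±100 for the full control effect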
How it was run: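 Jurkat cells carrying an NFAT-driven β-lactamase reporter and co-transfected muscarinic M1 receptor were treated with compound plus carbachol (1 uM final, an EC50 level) for 5 h at 37 °C. CCF4 loading followed for 1 h at RT; 460/530 nm ratio gave %activity.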

[3] = Stat Signaling Pathway (AID 446); conditions: ME-180 (cervical carcinoma) SIE beta-lactamase reporter, IL-6 stimulated, 5 h; at 17.2 µM (top of the series) unless noted;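 also: ME-180 cervical cancer cells given 40 pM IL-6 alongside compound; SIE-controlled beta-lactamase reporter measured as 460/530 nm FRET emission ratio; % is scaled to controls: 0 for no effect and ±100 for the full control effect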
How it was run: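 Emission at 460 and 530 nm (excitation 405 nm) reports SIE-controlled beta-lactamase in ME-180 cells. Cells received compound with 40 pM IL-6 for 5 hrs at 37 C; data scaled between 300 pM IL-6 and 125 nM JAK-inhibitor controls.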

[4] = target: Glucocorticoid receptor (Homo sapiens) (UniProt P04150); test: GR-GFP Redistribution (AID 450;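 active = compounds whose dose series gives a full or clear partial fitted curve of increased nuclear translocation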; also: potency is read from the fitted curve at half-maximal effect)
Glucocorticoid receptor (Homo sapiens), sequence (P04150 whole entry, looked up): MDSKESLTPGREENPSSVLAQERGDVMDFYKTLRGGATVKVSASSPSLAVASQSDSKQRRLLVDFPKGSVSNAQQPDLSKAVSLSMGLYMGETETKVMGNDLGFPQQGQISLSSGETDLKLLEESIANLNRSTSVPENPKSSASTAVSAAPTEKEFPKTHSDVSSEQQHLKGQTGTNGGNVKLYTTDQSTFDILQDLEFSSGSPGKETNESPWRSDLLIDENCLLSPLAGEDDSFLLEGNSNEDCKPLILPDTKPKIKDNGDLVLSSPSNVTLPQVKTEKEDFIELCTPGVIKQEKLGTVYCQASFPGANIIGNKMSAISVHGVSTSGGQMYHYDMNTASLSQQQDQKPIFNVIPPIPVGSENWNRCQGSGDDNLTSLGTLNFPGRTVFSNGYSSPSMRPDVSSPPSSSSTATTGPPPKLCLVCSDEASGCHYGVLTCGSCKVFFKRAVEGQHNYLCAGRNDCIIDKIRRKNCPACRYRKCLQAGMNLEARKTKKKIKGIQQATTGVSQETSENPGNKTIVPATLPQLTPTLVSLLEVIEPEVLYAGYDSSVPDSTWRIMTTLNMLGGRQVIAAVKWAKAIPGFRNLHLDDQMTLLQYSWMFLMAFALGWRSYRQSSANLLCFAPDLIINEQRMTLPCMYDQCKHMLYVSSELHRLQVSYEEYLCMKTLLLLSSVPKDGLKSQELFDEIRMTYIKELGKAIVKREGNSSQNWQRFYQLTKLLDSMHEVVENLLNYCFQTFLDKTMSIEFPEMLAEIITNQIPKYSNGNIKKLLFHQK

COc1ccc(-c2nc3n(n2)C(=O)CC(c2ccco2)S3)cc1 (configuration not stated)
inactive: activity change, negative = inhibition [1] -9.14% | activity change, negative = inhibition [2] 0.813% | activity, negative = inhibition [3] -11.3% | Potency [4] > 20.6 µM

O=C1CC(c2ccccc2)NC(=O)N1 (configuration not stated)
inactive: activity change, negative = inhibition [1] 8.17% | activity change, negative = inhibition [2] -2.15% | activity, negative = inhibition [3] -0.378% | Potency [4] > 20.6 µM

COc1cc(N2C(=O)CSC23C(=O)Nc2ccccc23)cc(OC)c1OC (configuration not stated)
inactive: activity change, negative = inhibition [1] 14.9% | activity change, negative = inhibition [2] 18.9% | activity, negative = inhibition [3] -2.69% | Potency [4] > 20.6 µM

N#CC1(c2ccccc2)CCC(=NO)CC1 (configuration not stated)
inactive: activity change, negative = inhibition [1] -5.72% | activity change, negative = inhibition [2] 8.2% | activity, negative = inhibition [3] 11.5% | Potency [4] > 20.6 µM

CC1CCN(c2ncnc3c2cnn3Cc2ccc(Cl)cc2)CC1
inactive: activity change, negative = inhibition [1] -26% | activity change, negative = inhibition [2] -2.2% | activity, negative = inhibition [3] -11.4% | Potency [4] > 20.6 µM

COc1cccc(N2C(=O)C(O)=C(C(C)=O)C2c2ccc(OC)c(OC)c2)c1 (configuration not stated)
inactive: activity change, negative = inhibition [1] -12.6% | activity change, negative = inhibition [2] 9.05% | activity, negative = inhibition [3] 0.326% | Potency [4] > 20.6 µM

CNC(=O)c1ncnnc1N(C)C(=O)NCc1ccccc1
inactive: activity change, negative = inhibition [1] -4.45% | activity change, negative = inhibition [2] 4.03% | activity, negative = inhibition [3] 0.797% | Potency [4] > 20.6 µM

COc1cc(/C=N/n2nnnc2N)ccc1O
inactive: activity change, negative = inhibition [1] -2.54% | activity change, negative = inhibition [2] -23.8% | activity, negative = inhibition [3] -1.69% | Potency [4] > 20.6 µM

Cc1cc(O)c(C(C)C)cc1N=C1CSC(=O)N1
inactive: activity change, negative = inhibition [1] -11.9% | activity change, negative = inhibition [2] -9.06% | activity, negative = inhibition [3] -6.54% | Potency [4] > 20.6 µM

Cc1ccc(N(CC(=O)O)C2SC(=O)NC2=O)cc1 (configuration not stated)
inactive: activity change, negative = inhibition [1] 12.3% | activity change, negative = inhibition [2] 0.868% | activity, negative = inhibition [3] 6.57% | Potency [4] > 20.6 µM

O=C1CCC(=O)N1CN(C(=O)c1ccco1)c1ccc(Cl)c(Cl)c1
inactive: activity change, negative = inhibition [1] -6.31% | activity change, negative = inhibition [2] -5.89% | activity, negative = inhibition [3] 11.1% | Potency [4] > 20.6 µM

CCOC(=O)N1CCN(/C=C(\C#N)c2nc3ccccc3s2)CC1
inactive: activity change, negative = inhibition [1] -15.9% | activity change, negative = inhibition [2] 13.1% | activity, negative = inhibition [3] -10% | Potency [4] > 20.6 µM

Cc1ccc(C2CC(c3cccs3)n3nc(N)nc3N2)cc1 (configuration not stated)
inactive: activity change, negative = inhibition [1] 2.57% | activity change, negative = inhibition [2] 6.31% | activity, negative = inhibition [3] 3.76% | Potency [4] > 20.6 µM

CCOCCN(C(=O)COC)c1cccc(OC)c1
inactive: activity change, negative = inhibition [1] 20.2% | activity change, negative = inhibition [2] 2.78% | activity, negative = inhibition [3] 6.59% | Potency [4] > 20.6 µM

OCCOCCNc1ncnc2c1cnn2-c1ccc(Cl)cc1
inactive: activity change, negative = inhibition [1] 9.08% | activity change, negative = inhibition [2] 0.366% | activity, negative = inhibition [3] 4.43% | Potency [4] > 20.6 µM

N#Cc1nc(-c2cccs2)oc1NCCN1CCOCC1
inactive: activity change, negative = inhibition [1] -3.9% | activity change, negative = inhibition [2] -7.03% | activity, negative = inhibition [3] 5.17% | Potency [4] > 20.6 µM

CC(C)Cc1nc(NCCN2CCOCC2)c(C#N)c2c1COC(C)(C)C2
inactive: activity change, negative = inhibition [1] -8.99% | activity change, negative = inhibition [2] -9.59% | activity, negative = inhibition [3] 19.2% | Potency [4] > 20.6 µM

Cc1cc(/C=N/n2cnnc2)c(C)n1-c1ccc2c(c1)OCO2
inactive: activity change, negative = inhibition [1] 9.26% | activity change, negative = inhibition [2] -13% | activity, negative = inhibition [3] -0.639% | Potency [4] > 20.6 µM
